This note sets out measurements from PMC11006913.

Assay in all cases: PBM; 200 nM protein, PBS
Common to all, as to settings: dsDNA, one strand shown

For assay [1], the target named is NKX3-2 (Homo sapiens, UniProt P78367 192-278, P234S).
The target in assay [2] is NKX3-2 (Homo sapiens, UniProt P78367 192-278).
The target in assay [3] is ALX3 (Homo sapiens, UniProt O95076 139-225, N203Q).
In assay [4] the target is HOXB6 (Homo sapiens, UniProt P17509 132-218, K202E).
For assay [5], the target named is HOXB6 (Homo sapiens, UniProt P17509 132-218).
Assay [6] concerns the target HOXA4 (Homo sapiens, UniProt Q00056 201-287, W262R).
For assay [7], the target named is HOXC9 (Homo sapiens, UniProt P31274 178-260, K195R).
The target of assay [8] is HOXA7 (Homo sapiens, UniProt P31268 116-202).
For assay [9], the target named is HOXA4 (Homo sapiens, UniProt Q00056 201-287, R217L).
For assay [10], the target named is HOXC9 (Homo sapiens, UniProt P31274 178-260).
The target of assay [11] is HOXC9 (Homo sapiens, UniProt P31274 178-260, R193K).
Assay [12] has as its target HOXA4 (Homo sapiens, UniProt Q00056 201-287).
The target of assay [13] is HOXC9 (Homo sapiens, UniProt P31274 178-260, R222W).
For assay [14], the target named is HOXA7 (Homo sapiens, UniProt P31268 116-202, W177C).
The target of assay [15] is HOXA4 (Homo sapiens, UniProt Q00056 201-287, W262F).
Assay [16] addresses ALX3 (Homo sapiens, UniProt O95076 139-225).
The target of assay [17] is ALX3 (Homo sapiens, UniProt O95076 139-225, L168Q).
The target of assay [18] is ALX3 (Homo sapiens, UniProt O95076 139-225, L168V).
Assay [19] concerns the target ALX3 (Homo sapiens, UniProt O95076 139-225, N203S).
In assay [20] the target is VAX1 (Homo sapiens, UniProt Q5SQQ9 86-172, K157R).
Chain of VAX1 (Q5SQQ9 86-172 K157R): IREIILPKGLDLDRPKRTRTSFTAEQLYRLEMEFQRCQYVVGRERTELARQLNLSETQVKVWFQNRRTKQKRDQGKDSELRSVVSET

Chain of NKX3-2 (Homo sapiens, UniProt P78367 192-278, P234S) (P78367 192-278 P234S): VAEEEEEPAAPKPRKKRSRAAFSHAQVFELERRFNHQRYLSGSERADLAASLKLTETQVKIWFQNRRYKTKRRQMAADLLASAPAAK
Chain of HOXA7 (Homo sapiens, UniProt P31268 116-202) (P31268 116-202): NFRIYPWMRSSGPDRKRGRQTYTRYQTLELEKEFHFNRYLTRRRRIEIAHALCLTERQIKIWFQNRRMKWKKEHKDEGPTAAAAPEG
Chain of ALX3 (Homo sapiens, UniProt O95076 139-225, N203Q) (O95076 139-225 N203Q): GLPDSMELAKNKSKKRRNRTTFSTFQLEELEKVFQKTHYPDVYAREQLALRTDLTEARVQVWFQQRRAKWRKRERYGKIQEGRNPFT
Chain of HOXA4 (Homo sapiens, UniProt Q00056 201-287, W262R) (Q00056 201-287 W262R): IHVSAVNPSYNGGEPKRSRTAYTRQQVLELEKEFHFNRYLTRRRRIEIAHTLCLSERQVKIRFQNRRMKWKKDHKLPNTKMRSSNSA
Chain of ALX3 (Homo sapiens, UniProt O95076 139-225, N203S) (O95076 139-225 N203S): as the sequence (O95076 139-225 N203Q) above, with Q65S counted along it
Chain of HOXC9 (Homo sapiens, UniProt P31274 178-260) (P31274 178-260): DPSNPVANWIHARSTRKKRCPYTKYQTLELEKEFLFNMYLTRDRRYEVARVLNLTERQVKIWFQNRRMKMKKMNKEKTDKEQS
Chain of HOXC9 (Homo sapiens, UniProt P31274 178-260, R222W) (P31274 178-260 R222W): as the sequence (P31274 178-260) above, with R45W counted along it
Chain of HOXA7 (Homo sapiens, UniProt P31268 116-202, W177C) (P31268 116-202 W177C): as the sequence (P31268 116-202) above, with W62C counted along it
Chain of ALX3 (Homo sapiens, UniProt O95076 139-225, L168V) (O95076 139-225 L168V): as the sequence (O95076 139-225 N203Q) above, with L30V, Q65N counted along it
Chain of ALX3 (Homo sapiens, UniProt O95076 139-225, L168Q) (O95076 139-225 L168Q): as the sequence (O95076 139-225 N203Q) above, with L30Q, Q65N counted along it
Chain of HOXB6 (Homo sapiens, UniProt P17509 132-218, K202E) (P17509 132-218 K202E): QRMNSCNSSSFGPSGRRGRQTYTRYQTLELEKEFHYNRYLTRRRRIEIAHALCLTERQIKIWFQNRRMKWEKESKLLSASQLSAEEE
Chain of NKX3-2 (Homo sapiens, UniProt P78367 192-278) (P78367 192-278): as the sequence (P78367 192-278 P234S) above, with S43P counted along it
Chain of HOXC9 (Homo sapiens, UniProt P31274 178-260, K195R) (P31274 178-260 K195R): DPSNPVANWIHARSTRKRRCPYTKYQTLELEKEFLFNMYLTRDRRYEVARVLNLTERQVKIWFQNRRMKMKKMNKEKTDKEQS
Chain of HOXA4 (Homo sapiens, UniProt Q00056 201-287, W262F) (Q00056 201-287 W262F): as the sequence (Q00056 201-287 W262R) above, with R62F counted along it
Chain of HOXB6 (Homo sapiens, UniProt P17509 132-218) (P17509 132-218): as the sequence (P17509 132-218 K202E) above, with E71K counted along it
Chain of ALX3 (Homo sapiens, UniProt O95076 139-225) (O95076 139-225): as the sequence (O95076 139-225 N203Q) above, with Q65N counted along it
Chain of HOXA4 (Homo sapiens, UniProt Q00056 201-287, R217L) (Q00056 201-287 R217L): as the sequence (Q00056 201-287 W262R) above, with R17L, R62W counted along it
Chain of HOXA4 (Homo sapiens, UniProt Q00056 201-287) (Q00056 201-287): as the sequence (Q00056 201-287 W262R) above, with R62W counted along it
Chain of HOXC9 (Homo sapiens, UniProt P31274 178-260, R193K) (P31274 178-260 R193K): as the sequence (P31274 178-260) above, with R16K counted along it

For GCAGCCCC, the binding signal is 10.7 upbm affinity estimate (log intensity, higher = more binding, comparable within an allelic series) in assay [1] and 10.7 upbm affinity estimate (log intensity, higher = more binding, comparable within an allelic series) in [2].

CGCCGGGA: the binding signal was 10.5 upbm affinity estimate (log intensity, higher = more binding, comparable within an allelic series) in assay [1] and 10.5 upbm affinity estimate (log intensity, higher = more binding, comparable within an allelic series) in [2].

ACCGGCCT: the binding signal in assay [1] was 10.6 upbm affinity estimate (log intensity, higher = more binding, comparable within an allelic series); in [2], 10.5 upbm affinity estimate (log intensity, higher = more binding, comparable within an allelic series).

Consider ATTAACAA, for which the binding signal in [3] is 8.57 upbm affinity estimate (log intensity, higher = more binding, comparable within an allelic series).

As to CTCGGGCC, the binding signal in assay [4] is 8.97 upbm affinity estimate (log intensity, higher = more binding, comparable within an allelic series); in [5] it was 8.82 upbm affinity estimate (log intensity, higher = more binding, comparable within an allelic series).

Consider CCCAGCCG, for which the binding signal in assay [6] is 9.73 upbm affinity estimate (log intensity, higher = more binding, comparable within an allelic series); in assay [7], 9.41 upbm affinity estimate (log intensity, higher = more binding, comparable within an allelic series); in assay [8], 8.28 upbm affinity estimate (log intensity, higher = more binding, comparable within an allelic series); in [9] it was 9.56 upbm affinity estimate (log intensity, higher = more binding, comparable within an allelic series); in assay [10] it was 9.56 upbm affinity estimate (log intensity, higher = more binding, comparable within an allelic series); in assay [11] it was 9.38 upbm affinity estimate (log intensity, higher = more binding, comparable within an allelic series). Besides, the binding signal in assay [12] was 9.64 upbm affinity estimate (log intensity, higher = more binding, comparable within an allelic series); in assay [13] it was 9.62 upbm affinity estimate (log intensity, higher = more binding, comparable within an allelic series); in assay [14], 8.32 upbm affinity estimate (log intensity, higher = more binding, comparable within an allelic series); in [15], 9.72 upbm affinity estimate (log intensity, higher = more binding, comparable within an allelic series).

For AGCGCCCG, the binding signal was 8.99 upbm affinity estimate (log intensity, higher = more binding, comparable within an allelic series) in [4] and 8.92 upbm affinity estimate (log intensity, higher = more binding, comparable within an allelic series) in assay [5].

CGCTGCGC: the binding signal in assay [3] is 7.75 upbm affinity estimate (log intensity, higher = more binding, comparable within an allelic series); in [16] it was 7.66 upbm affinity estimate (log intensity, higher = more binding, comparable within an allelic series); in assay [17], 7.68 upbm affinity estimate (log intensity, higher = more binding, comparable within an allelic series); in assay [18] it was 7.68 upbm affinity estimate (log intensity, higher = more binding, comparable within an allelic series); in [19], 7.74 upbm affinity estimate (log intensity, higher = more binding, comparable within an allelic series); in assay [20], 7.41 upbm affinity estimate (log intensity, higher = more binding, comparable within an allelic series).

For the sequence GTCCGGAC, the binding signal in [7] was 9.77 upbm affinity estimate (log intensity, higher = more binding, comparable within an allelic series); in assay [10], 9.72 upbm affinity estimate (log intensity, higher = more binding, comparable within an allelic series); in assay [11] it was 9.8 upbm affinity estimate (log intensity, higher = more binding, comparable within an allelic series); in assay [13], 9.89 upbm affinity estimate (log intensity, higher = more binding, comparable within an allelic series).

Regarding ACGCCGGG, the binding signal in assay [6] was 9.71 upbm affinity estimate (log intensity, higher = more binding, comparable within an allelic series); in [9], 9.86 upbm affinity estimate (log intensity, higher = more binding, comparable within an allelic series); in assay [12], 9.92 upbm affinity estimate (log intensity, higher = more binding, comparable within an allelic series); in assay [15], 9.88 upbm affinity estimate (log intensity, higher = more binding, comparable within an allelic series).

Consider CGGCCTGC, for which the binding signal was 8.37 upbm affinity estimate (log intensity, higher = more binding, comparable within an allelic series) in [8] and 8.26 upbm affinity estimate (log intensity, higher = more binding, comparable within an allelic series) in [14].

As to AACGCGGC, the binding signal in assay [4] was 9.12 upbm affinity estimate (log intensity, higher = more binding, comparable within an allelic series); in assay [5] it was 9.14 upbm affinity estimate (log intensity, higher = more binding, comparable within an allelic series).

As for AGATATAC, the binding signal in assay [20] is 8.23 upbm affinity estimate (log intensity, higher = more binding, comparable within an allelic series).

GGGGGGAC: the binding signal in assay [7] was 9.27 upbm affinity estimate (log intensity, higher = more binding, comparable within an allelic series); in assay [10] it was 9.04 upbm affinity estimate (log intensity, higher = more binding, comparable within an allelic series); in [11], 9.37 upbm affinity estimate (log intensity, higher = more binding, comparable within an allelic series); in assay [13], 9.31 upbm affinity estimate (log intensity, higher = more binding, comparable within an allelic series); in assay [20], 7.04 upbm affinity estimate (log intensity, higher = more binding, comparable within an allelic series).

On to GGCGGACC, for which the binding signal in assay [3] is 7.72 upbm affinity estimate (log intensity, higher = more binding, comparable within an allelic series); in [16], 7.74 upbm affinity estimate (log intensity, higher = more binding, comparable within an allelic series); in assay [17], 7.74 upbm affinity estimate (log intensity, higher = more binding, comparable within an allelic series); in [18], 7.69 upbm affinity estimate (log intensity, higher = more binding, comparable within an allelic series); in assay [19], 7.67 upbm affinity estimate (log intensity, higher = more binding, comparable within an allelic series).

In the case of CCCTAGGG, the binding signal in assay [1] was 10.6 upbm affinity estimate (log intensity, higher = more binding, comparable within an allelic series); in assay [2], 10.5 upbm affinity estimate (log intensity, higher = more binding, comparable within an allelic series).

As for CCGGGCGC, the binding signal was 9.61 upbm affinity estimate (log intensity, higher = more binding, comparable within an allelic series) in assay [6]; 9.34 upbm affinity estimate (log intensity, higher = more binding, comparable within an allelic series) in [7]; 9.64 upbm affinity estimate (log intensity, higher = more binding, comparable within an allelic series) in assay [9]; 9.51 upbm affinity estimate (log intensity, higher = more binding, comparable within an allelic series) in [10]; 9.31 upbm affinity estimate (log intensity, higher = more binding, comparable within an allelic series) in [11]; 9.56 upbm affinity estimate (log intensity, higher = more binding, comparable within an allelic series) in assay [12]. Moreover, the binding signal was 9.66 upbm affinity estimate (log intensity, higher = more binding, comparable within an allelic series) in [13] and 9.82 upbm affinity estimate (log intensity, higher = more binding, comparable within an allelic series) in assay [15].

Take CGCTCCGC: the binding signal was 9.03 upbm affinity estimate (log intensity, higher = more binding, comparable within an allelic series) in assay [4] and 9.09 upbm affinity estimate (log intensity, higher = more binding, comparable within an allelic series) in [5].

Turning to GCACGCCC, the binding signal in assay [8] was 8.55 upbm affinity estimate (log intensity, higher = more binding, comparable within an allelic series); in [14] it was 8.44 upbm affinity estimate (log intensity, higher = more binding, comparable within an allelic series).

GTATCATA: the binding signal in [6] was 10.3 upbm affinity estimate (log intensity, higher = more binding, comparable within an allelic series); in [9] it was 10.6 upbm affinity estimate (log intensity, higher = more binding, comparable within an allelic series); in assay [12] it was 11 upbm affinity estimate (log intensity, higher = more binding, comparable within an allelic series).

Turning to CCAGACGG, the binding signal is 9.56 upbm affinity estimate (log intensity, higher = more binding, comparable within an allelic series) in assay [7]; 9.6 upbm affinity estimate (log intensity, higher = more binding, comparable within an allelic series) in [10]; 9.51 upbm affinity estimate (log intensity, higher = more binding, comparable within an allelic series) in assay [11]; 9.67 upbm affinity estimate (log intensity, higher = more binding, comparable within an allelic series) in [13].

AGCGCAGG: the binding signal is 8.41 upbm affinity estimate (log intensity, higher = more binding, comparable within an allelic series) in [8] and 8.31 upbm affinity estimate (log intensity, higher = more binding, comparable within an allelic series) in [14].

In the case of CGTCGCGC, the binding signal in assay [3] was 7.76 upbm affinity estimate (log intensity, higher = more binding, comparable within an allelic series); in assay [16], 7.7 upbm affinity estimate (log intensity, higher = more binding, comparable within an allelic series); in assay [17] it was 7.79 upbm affinity estimate (log intensity, higher = more binding, comparable within an allelic series); in [18] it was 7.7 upbm affinity estimate (log intensity, higher = more binding, comparable within an allelic series); in assay [19], 7.8 upbm affinity estimate (log intensity, higher = more binding, comparable within an allelic series).

As to GGGGGCCA, the binding signal was 9.65 upbm affinity estimate (log intensity, higher = more binding, comparable within an allelic series) in assay [6]; 9.62 upbm affinity estimate (log intensity, higher = more binding, comparable within an allelic series) in [9]; 9.83 upbm affinity estimate (log intensity, higher = more binding, comparable within an allelic series) in [12]; 9.79 upbm affinity estimate (log intensity, higher = more binding, comparable within an allelic series) in assay [15].

Consider CGGCCACC, for which the binding signal in [8] is 8.41 upbm affinity estimate (log intensity, higher = more binding, comparable within an allelic series); in assay [14], 8.25 upbm affinity estimate (log intensity, higher = more binding, comparable within an allelic series).

With CTGCGGAC, the binding signal in [4] is 8.87 upbm affinity estimate (log intensity, higher = more binding, comparable within an allelic series); in [5] it was 8.8 upbm affinity estimate (log intensity, higher = more binding, comparable within an allelic series).

As to AGCCGGCT, the binding signal is 7.78 upbm affinity estimate (log intensity, higher = more binding, comparable within an allelic series) in assay [3]; 8.13 upbm affinity estimate (log intensity, higher = more binding, comparable within an allelic series) in assay [16]; 7.76 upbm affinity estimate (log intensity, higher = more binding, comparable within an allelic series) in assay [17]; 7.76 upbm affinity estimate (log intensity, higher = more binding, comparable within an allelic series) in assay [18]; 7.77 upbm affinity estimate (log intensity, higher = more binding, comparable within an allelic series) in assay [19].

On to CGGCTTCC, for which the binding signal was 9.74 upbm affinity estimate (log intensity, higher = more binding, comparable within an allelic series) in [6]; 9.5 upbm affinity estimate (log intensity, higher = more binding, comparable within an allelic series) in [9]; 9.53 upbm affinity estimate (log intensity, higher = more binding, comparable within an allelic series) in assay [12]; 9.63 upbm affinity estimate (log intensity, higher = more binding, comparable within an allelic series) in [15].

Take CCCCAGCG: the binding signal is 10.5 upbm affinity estimate (log intensity, higher = more binding, comparable within an allelic series) in [1] and 10.6 upbm affinity estimate (log intensity, higher = more binding, comparable within an allelic series) in assay [2].

For the sequence GCAGTGGC, in [20], the binding signal was 7.24 upbm affinity estimate (log intensity, higher = more binding, comparable within an allelic series).

As to CATGATCA, the binding signal in assay [3] is 8.19 upbm affinity estimate (log intensity, higher = more binding, comparable within an allelic series); in [16], 9.26 upbm affinity estimate (log intensity, higher = more binding, comparable within an allelic series); in assay [19], 8.21 upbm affinity estimate (log intensity, higher = more binding, comparable within an allelic series).

For the sequence AGGGCCCG, the binding signal in assay [20] was 6.91 upbm affinity estimate (log intensity, higher = more binding, comparable within an allelic series).

Take AGGCGCCC: the binding signal in assay [3] was 7.72 upbm affinity estimate (log intensity, higher = more binding, comparable within an allelic series); in assay [16] it was 7.55 upbm affinity estimate (log intensity, higher = more binding, comparable within an allelic series); in assay [17] it was 7.7 upbm affinity estimate (log intensity, higher = more binding, comparable within an allelic series); in assay [18], 7.59 upbm affinity estimate (log intensity, higher = more binding, comparable within an allelic series); in assay [19] it was 7.72 upbm affinity estimate (log intensity, higher = more binding, comparable within an allelic series).
